Results as given in PubChem BioAssay (NCI).
Compounds without any hit were thinned out: in the full panel of roughly 83,000, 20% have a hit.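 Plates (96-well) were seeded with cells, treated with compound at one concentration, and incubated for 48 hours before percent growth was determined.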 The source made the active and inactive calls. The calls were made as follows: active = growth percent below 10; inactive = the rest.

Key:
Assay in all cases: NCI-60 one-dose screen, 48 h (100 = growth as untreated, 0 = no growth, -100 = all killed)
Conditions in all cases: 10 µM unless noted
[1] = test system: HCT-15 colon
[2] = test system: HT29 colon
[3] = test system: SNB-75 CNS
[4] = test system: SNB-19 CNS
[5] = test system: U251 CNS
[6] = test system: PC-3 prostate
[7] = test system: SK-MEL-5 melanoma
[8] = test system: UACC-62 melanoma
[9] = test system: LOX IMVI melanoma
[10] = test system: SK-MEL-28 melanoma
[11] = test system: SK-MEL-2 melanoma
[12] = test system: EKVX NSCLC
[13] = test system: SN12C renal
[14] = test system: UO-31 renal
[15] = test system: TK-10 renal
[16] = test system: ACHN renal
[17] = test system: CAKI-1 renal
[18] = test system: A498 renal
[19] = test system: CCRF-CEM leukemia
[20] = test system: MOLT-4 leukemia

Measured: growth

CC(C)OC(=O)Nc1cc(F)c(F)cc1F
inactive: [1] 98.1% | [2] 99.3% | [3] 96.3% | [4] 102% | [5] 99.3% | [6] 99.8% | [7] 102% | [8] 96.6% | [9] 109% | [10] 96% | [11] 95.4% | [12] 94.1% | [13] 102% | [14] 86.1% | [15] 96.3% | [16] 101% | [17] 97.1% | [18] 93.6% | [19] 103% | [20] 103%

O=C1COCCN1c1ccc(NCc2cn(Cc3cccc4ccccc34)c3ccccc23)cc1
inactive: [1] 74% | [2] 97.7% | [3] 79.6% | [4] 97.9% | [5] 74.5% | [6] 79.4% | [7] 82.1% | [8] 41.7% | [9] 91% | [10] 92.6% | [11] 93.4% | [12] 96.6% | [13] 92.6% | [14] 58% | [15] 44.4% | [16] 91.4% | [19] 96.9% | [20] 92%
active: [17] 7.53% | [18] -39.1%

C=C(C)[C@@H]1CC[C@]2(C(=O)OC)CC[C@]3(C)[C@H](CC[C@@H]4[C@@]5(C)CC/C(=N\OCCC(=NCCC#N)NOCCC#N)C(C)(C)[C@@H]5CC[C@]43C)[C@@H]12
inactive: [1] 34.3% [100 µM] | [3] 18.4% [100 µM] | [4] 28.9% [100 µM] | [9] 14.6% [100 µM] | [10] 29.2% [100 µM] | [11] 36.2% [100 µM] | [12] 53.1% [100 µM] | [14] 19% [100 µM] | [15] 37.9% [100 µM] | [16] 13.9% [100 µM] | [17] 18.5% [100 µM]
active: [2] 3.88% [100 µM] | [5] -39.7% [100 µM] | [6] 4.49% [100 µM] | [7] -84.7% [100 µM] | [8] -25.8% [100 µM] | [13] -71.9% [100 µM] | [18] -0.384% [100 µM] | [19] 7.42% [100 µM] | [20] -26.8% [100 µM]

C=CCCC1(C)NC(=O)NC1=O (stereo not given)
inactive: [1] 105% | [2] 93.2% | [3] 89.3% | [4] 99.6% | [5] 103% | [6] 86.5% | [7] 104% | [8] 99.2% | [9] 93.7% | [10] 106% | [11] 102% | [12] 105% | [13] 97.9% | [14] 97.8% | [15] 89.9% | [16] 112% | [17] 93.3% | [18] 88.5% | [19] 85.6% | [20] 83.7%

C=C(C)[C@@H]1CC[C@]2(C(=O)OC)CC[C@]3(C)[C@H](CC[C@@H]4[C@@](C)(CCc5nn[nH]n5)[C@H](C(=C)C)CC[C@]43C)[C@@H]12
active: [1] 6.32% [100 µM] | [2] -16.1% [100 µM] | [3] -77.8% [100 µM] | [4] -5.69% [100 µM] | [5] -26.5% [100 µM] | [6] 5.02% [100 µM] | [7] -73.7% [100 µM] | [8] -72.8% [100 µM] | [9] -90.9% [100 µM] | [10] -63% [100 µM] | [11] -60.8% [100 µM] | [12] 0.298% [100 µM] | [13] -45.6% [100 µM] | [14] -88.5% [100 µM] | [15] 8.06% [100 µM] | [16] 3.75% [100 µM] | [17] -17.2% [100 µM] | [18] -61.5% [100 µM] | [19] 1.92% [100 µM] | [20] 0.832% [100 µM]

C[C@H]1[C@H](C)CC[C@]2(COC(=O)CCC(=O)O)CC[C@]3(C)C(=CC[C@@H]4[C@@]5(C)CCCNC(C)(C)[C@@H]5CC[C@]43C)[C@H]12
active: [3] -2.3% [100 µM]
inactive: [1] 65.9% [100 µM] | [2] 52.2% [100 µM] | [4] 53.1% [100 µM] | [5] 60.7% [100 µM] | [6] 32.7% [100 µM] | [7] 46.2% [100 µM] | [8] 56.3% [100 µM] | [9] 70.5% [100 µM] | [10] 82.2% [100 µM] | [11] 55.6% [100 µM] | [12] 71.5% [100 µM] | [13] 65% [100 µM] | [14] 65.4% [100 µM] | [15] 81.3% [100 µM] | [16] 60.2% [100 µM] | [17] 54.1% [100 µM] | [18] 70.3% [100 µM] | [19] 73.5% [100 µM] | [20] 46% [100 µM]

CCNc1cc2c(cc1Br)-c1ccccc1C2=O
inactive: [1] 77.6% | [2] 97.4% | [3] 78.1% | [4] 96% | [5] 96.3% | [6] 81.4% | [7] 95.2% | [8] 86.9% | [9] 88.1% | [10] 114% | [11] 98% | [12] 71.5% | [13] 94.5% | [14] 55.1% | [15] 104% | [16] 98.2% | [17] 74.5% | [18] 93.4% | [19] 97.2% | [20] 98.3%

C[C@H]1[C@H](C)CC[C@]2(C(=O)O)CC[C@]3(C)C(=CC[C@@H]4[C@@]5(C)C/C(=C/c6cccnc6)[C@H](O)C(C)(C)[C@@H]5CC[C@]43C)[C@H]12
inactive: [6] 17.4% [100 µM] | [12] 15.8% [100 µM] | [18] 19% [100 µM]
active: [1] 2.04% [100 µM] | [2] -72.1% [100 µM] | [3] -3.83% [100 µM] | [4] 3.05% [100 µM] | [5] -57.2% [100 µM] | [7] -64.4% [100 µM] | [8] -70.3% [100 µM] | [9] -91.8% [100 µM] | [10] -49.1% [100 µM] | [11] -28.1% [100 µM] | [13] 3% [100 µM] | [14] -77% [100 µM] | [15] 8.85% [100 µM] | [16] 4.57% [100 µM] | [17] 7.71% [100 µM] | [19] -1.43% [100 µM] | [20] 2.42% [100 µM]

Fc1ccc(NC(=S)c2ccccc2)cc1
inactive: [1] 102% | [2] 109% | [3] 99.7% | [4] 100% | [5] 98.5% | [6] 100% | [7] 101% | [8] 88.9% | [9] 112% | [10] 102% | [11] 98.3% | [12] 97.5% | [13] 103% | [14] 88.9% | [15] 94.5% | [16] 102% | [17] 89.8% | [18] 72.8% | [19] 94.6% | [20] 99.9%

CC1=C/C(=C(\c2cc(C)c(O)c(C(=O)O)c2)c2c(Cl)cccc2Cl)C=C(C(=O)O)C1=O
inactive: [1] 105% | [2] 97.8% | [3] 90.3% | [4] 91.3% | [5] 104% | [6] 89% | [7] 100% | [8] 94.9% | [9] 95.7% | [10] 116% | [11] 104% | [12] 95.3% | [13] 97.1% | [14] 67.8% | [15] 108% | [16] 92.7% | [17] 88.1% | [18] 110% | [19] 103% | [20] 102%

N#C/C(C(=O)c1ccccc1)=C1/C(=O)Nc2ccc(Br)cc21
inactive: [1] 107% | [2] 113% | [3] 70.5% | [4] 98.6% | [5] 106% | [6] 96.4% | [7] 95.5% | [8] 92.5% | [9] 103% | [10] 105% | [11] 113% | [12] 87.5% | [13] 91.8% | [14] 67.2% | [15] 142% | [16] 88.7% | [17] 84% | [18] 96.8% | [19] 110% | [20] 101%

O=C(Nc1ccc(Nc2ccncc2)cc1)c1ccc([N+](=O)[O-])cc1
active: [19] 1.05% | [20] 6.48%
inactive: [1] 77.5% | [2] 63.4% | [3] 92% | [4] 80.1% | [5] 38% | [6] 70% | [7] 73.1% | [8] 15.4% | [9] 62.3% | [10] 84.9% | [11] 94.8% | [12] 69.9% | [13] 72.9% | [14] 55.6% | [15] 90.4% | [16] 80.4% | [17] 52.6% | [18] 76%

O=C(NCCCCCCCNC(=O)OCc1ccc2c(Cl)cc(Cl)c(O)c2n1)OCc1ccc2c(Cl)cc(Cl)c(O)c2n1
active: [1] -24.6% | [2] -67% | [3] -92.4% | [4] 0.446% | [5] -90.8% | [6] -54.5% | [7] -96.1% | [8] -79.3% | [9] -88.5% | [10] -83.1% | [11] -70.6% | [12] -45.8% | [13] -76.5% | [14] -100% | [15] -80.7% | [16] -99.9% | [17] -93.4% | [18] -80.6% | [19] 4.67% | [20] -2.43%
